Source: PubChem (The Scripps Research Institute Molecular Screening Center)
A selection: hits, their analogues and other compounds. The true share with any hit is near 2%.
TCR CD3 inh = blocks the human TCR-CD3 interaction. TAMRA-labeled TCR probe fluorescence, biochemical. inhibition, % at 9.4 µM. 360,000 tested, 0.37% active. AID 651800; in the data active = inhibition above about 19%;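 also: recombinant mutant TCR 2C K166C tagged with TAMRA read by polarization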
LEDGF integ inh = blocks HIV-1 LEDGF/p75-dependent DNA integration | 370,000 tested, 0.64% active | inhibition, % at 3.7 µM | TR-FRET IN-LEDGF/p75 DNA integration, Eu/Cy5;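 active = inhibition above the screen-wide mean plus 3 SD, cut at about 13% in these data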;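 also: signal is the Cy5 over europium emission ratio at 671 and 618 nm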
UHRF1 MBD2 ctr = blocks human UHRF1 binding to methylated DNA. inhibition, % at 4.4 µM. 370,000 tested, 0.75% active. UHRF1 binding to methylated oligo, TR-FRET. AID 687016. Q96T88;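 also: UHRF1 SRA domain binding a hemimethylated CpG hairpin DNA probe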
Target sequence (Q96T88 whole entry, looked up, the tested form may be a part): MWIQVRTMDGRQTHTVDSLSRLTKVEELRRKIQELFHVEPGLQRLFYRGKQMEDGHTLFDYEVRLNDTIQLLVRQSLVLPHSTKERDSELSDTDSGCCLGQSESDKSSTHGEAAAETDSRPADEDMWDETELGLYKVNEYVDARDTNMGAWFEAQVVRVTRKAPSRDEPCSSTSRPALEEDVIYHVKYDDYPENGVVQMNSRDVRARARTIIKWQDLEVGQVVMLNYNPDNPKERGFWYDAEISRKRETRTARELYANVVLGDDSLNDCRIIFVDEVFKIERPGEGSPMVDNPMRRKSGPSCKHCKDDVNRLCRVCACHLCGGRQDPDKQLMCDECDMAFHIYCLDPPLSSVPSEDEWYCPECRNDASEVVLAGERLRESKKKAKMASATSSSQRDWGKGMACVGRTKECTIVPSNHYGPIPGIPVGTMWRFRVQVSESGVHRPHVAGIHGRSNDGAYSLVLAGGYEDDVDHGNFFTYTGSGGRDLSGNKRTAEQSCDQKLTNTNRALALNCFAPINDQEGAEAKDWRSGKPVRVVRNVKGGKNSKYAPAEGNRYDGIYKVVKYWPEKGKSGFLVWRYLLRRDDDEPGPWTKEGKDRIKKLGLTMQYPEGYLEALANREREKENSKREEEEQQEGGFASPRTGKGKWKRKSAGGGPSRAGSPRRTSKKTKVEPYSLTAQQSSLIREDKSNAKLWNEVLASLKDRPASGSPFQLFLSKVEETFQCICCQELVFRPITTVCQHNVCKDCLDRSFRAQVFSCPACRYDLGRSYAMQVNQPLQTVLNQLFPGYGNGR
MBD2 inh = MBD2-methylated oligo binding inhibition; inhibition, % at 4.4 µM; Q9UBB5; 370,000 tested, 0.31% active; TR-FRET, MBD2 binding to methylated oligonucleotide; in the data active = inhibition above about 13%
Rin1-Abl PPI inh = blocks binding of human Rin1 to Abl | P00519+Q13671 | TR-FRET Rin1/Abl binding, biochemical | inhibition, % at 7.35 µM | 360,000 tested, 0.4% active | AID 588664; in the data active = inhibition above about 5%, passing the limit was not always enough
UHRF1 ctr MBD2 = inhibits human UHRF1 binding to methylated oligonucleotide, MBD2 counter-screen. shares compounds with MBD2 inh. TR-FRET. inhibition, % at 4.4 µM. 1,000 tested, 25% active. AID 720530;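 also: UHRF1 SRA domain binding a labeled hemimethylated CpG hairpin DNA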
MBD2 DBD conf = confirmation of human MBD2-DBD methylated oligonucleotide binding inhibitors | shares compounds with MBD2 inh | TR-FRET MBD2-DBD binding to methylated oligonucleotide | inhibition, % at 4.4 µM | 1,000 tested, 26% active; in the data active = inhibition above about 14%
A number is an active result; – = inactive; · = no result shown. Rule as the data show it, unless noted: active = inhibition above about 21%; inactive = the rest.

SMILES	TCR CD3 inh	LEDGF integ inh	UHRF1 MBD2 ctr	MBD2 inh	Rin1-Abl PPI inh	UHRF1 ctr MBD2	MBD2 DBD conf
CC(C)Oc1ccc(C(CCNCc2ccc(O)cc2)c2ccccc2)cc1 (stereo not drawn)	–	–	–	65.2	–	–	–
CCOC(=O)c1cnc2c(cnn2C)c1NCc1ccc(OC)cc1	–	–	–	44	–	–	–
CC12CCC(C(N)=O)(c3nc4ccccc4nc31)C2(C)C (stereo not drawn)	–	–	–	13.4	–	–	–
C=C(C)C(=O)Nc1cccc(C2=NOC3(C2)C[C@H](C(N)=O)N(C(=O)COc2ccc(Cl)cc2)C3)c1 (stereo partly drawn)	–	16.2	69.4	51.2	–	87.8	69.4
COc1cc2sc3cc(NCC[C@@H]4CCCN4C)ccc3c(=O)c2cc1OC	–	–	–	18	–	–	22
CCCc1c(C)[nH]c2ccc(C(=O)O)cc2c1=S	27	–	77	25	–	38	23
C[C@@H](/C=C/C(=O)OC(C)(C)C)Sc1ccc(C(C)(C)C)cc1	·	–	–	18	·	–	–
O=C(NCc1cccnc1)c1cc(C2CCCN(C(=O)c3ccccn3)C2)on1 (stereo not drawn)	–	–	–	–	–	·	·
COC(=O)c1ccc2nc(-c3ccc(OC)c(OC)c3)c(Cc3ccsc3)n2c1	–	–	–	–	–	·	·
O=C1c2ccccc2C(=O)c2c1cccc2-n1nnc2ccccc21	–	–	–	–	–	·	·
O=C(CNc1ccccc1)N/N=C/c1ccc([N+](=O)[O-])cc1	–	–	–	–	–	·	·
CCOc1ccc(NC(=O)NN2C(C)CCCC2C)cc1 (stereo not drawn)	–	–	–	102	–	–	–
CC(=O)Nc1ccc2c(c1)ncn2C1CCCCC1	–	–	–	34	–	–	–
C/C(=N\NC(=O)Cc1cccn1C)c1ccco1	–	–	–	–	–	·	·
COc1ccc(NC(=O)CN(C)C(=O)CNC(=O)c2sc3ccccc3c2Cl)cc1	–	–	–	–	–	·	·
COc1ccc(CNC(=O)CCS(=O)(=O)c2ccc3c(c2)oc(=O)n3C)cc1	–	–	–	39.2	–	–	–
COc1cc(-c2nnc(COC(=O)c3ccc(C)o3)o2)cc(OC)c1OC	–	–	38.8	18.3	–	–	–
C[C@H](CO)N1C[C@H](C)[C@@H](CN(C)C(=O)Nc2ccccc2)Oc2c(NC(=O)C3CCCCC3)cccc2C1=O	–	–	–	–	–	·	·
CCN(CC)C(=O)c1cc2c(=O)c3cc(F)ccc3oc2nc1C	–	–	–	19	–	–	–
Cc1cc(C(=O)N2CCOCC2)c(C)o1	–	–	22	15	–	–	–
O=Cc1ccc(-c2nc3ccccc3s2)o1	–	–	–	–	–	·	·
COc1ccc(S(=O)(=O)N(C)C[C@@H]2Oc3cc(C#CC4CCCCC4)ccc3S(=O)(=O)N([C@@H](C)CO)C[C@@H]2C)cc1	–	–	26.7	17.4	–	–	–
CCN(c1ccccc1)S(=O)(=O)c1cc(C(=O)O)ccc1C	–	–	60	25	–	51	27
COc1ccc(N(C)S(=O)(=O)c2cccc(C(=O)Nc3nc(C)c(C(C)=O)s3)c2)cc1	–	–	–	15	–	–	–
COc1cccc(C(=O)Nc2ccc(Oc3cccc(C(F)(F)F)c3)nc2)c1	–	–	–	14	–	–	–
SMILES	TCR CD3 inh	LEDGF integ inh	UHRF1 MBD2 ctr	MBD2 inh	Rin1-Abl PPI inh	UHRF1 ctr MBD2	MBD2 DBD conf
C=CCOCCN(CC)CC	–	–	–	–	–	·	·
CCC(C)[C@H](NC(=O)NC1CCN(Cc2ccccc2)CC1)C(=O)OC (stereo partly drawn)	–	–	–	15	–	–	–
NC(Cc1ccc(Cl)cc1)c1csc(Nc2ccc(C(F)(F)F)cn2)n1 (stereo not drawn)	–	–	–	–	–	·	·
O=C(O)c1cc2c(ccc3ccccc32)oc1=O	–	–	–	–	–	·	·
C=CCN1[C@H](C#N)[C@@H](c2ccc(C#Cc3cccc(OC)c3)cc2)[C@H]1CO	·	–	–	14.8	·	–	–
C#CCN(C)Cc1ccccc1	–	–	–	–	–	·	·
COc1ccc(-c2nc3ccc(C)cn3c2Cc2ccccc2C(F)(F)F)cc1OC	–	–	21.0	13.7	·	–	–
O=C(O)c1cccc2c3c([nH]c12)CCCC3	–	–	–	18	–	–	–
Cc1c(C(=O)Nc2cccc(F)c2)cnn1-c1ccccc1	–	–	–	13	–	–	–
CCC(=O)Nc1ccc2ccccc2c1	–	–	–	–	–	·	·
CCOC(=O)c1cc2c(=O)c3ccccc3oc2nc1C	–	–	–	–	–	·	·
O=C(NCc1ccc(F)cc1F)Nc1cnccc1C(F)(F)F	–	–	–	–	–	·	·
CN(CCC1CCOCC1)C(=O)CC1C(=O)NCCN1C/C=C/c1ccccc1 (stereo not drawn)	–	–	–	–	–	·	·
N#Cc1c(-c2ccccc2)nc(SCC(=O)N(c2ccccc2)c2ccccc2)[nH]c1=O	–	–	–	–	–	·	·
CC(C)=C[C@H]1C[C@H](C)[C@H]2CC[C@H](C)c3c(O[C@@H]4OC[C@@H](O)[C@H](O)C4O)c(O)c(C)c1c32 (stereo partly drawn)	–	–	–	–	–	·	·
C/C(=N\NC(=O)CSCc1ccc([N+](=O)[O-])cc1)c1ccccc1O	–	–	–	–	–	·	·
C=C(C)C(=O)Nc1cccc(C2=NOC3(C2)C[C@@H](C(N)=O)N(C(=O)c2cc([N+](=O)[O-])cc([N+](=O)[O-])c2C)C3)c1 (stereo partly drawn)	–	–	33.6	17.9	–	24.1	–
C=C(C)C(=O)Nc1cccc(C2=NOC3(C2)C[C@@H](C(N)=O)N(C(=O)/C=C/CC)C3)c1 (stereo partly drawn)	–	–	66.6	38.8	–	69.0	43.0
O=C(O)c1cc(C(=O)O)cc(N2C(=O)c3ccccc3C2=O)c1	–	–	–	–	·	·	·
Cc1ccc(CN2C(=O)CSCC2(C)C(=O)Nc2c(C)cccc2C)cc1 (stereo not drawn)	–	–	–	–	·	·	·
Cc1ccc(CN(C)C(=O)c2cccc(S(=O)(=O)N3CCc4ccccc43)c2)cc1	–	–	–	14.7	–	–	–
CNc1ccn(C2CCCO2)c(=O)n1 (stereo not drawn)	–	–	–	–	–	·	·
COc1cc(OC)cc(C(=O)Nc2ccc3c(c2)CCCN3C(=O)c2cccs2)c1	–	–	–	24.9	–	–	–
CN(CC(=O)Nc1ccc(F)cc1)C(=O)CN1C(=O)NC(CCc2ccccc2)C1=O (stereo not drawn)	–	–	–	–	–	·	·
NC(=O)c1nsc(C(=O)N(c2ccccc2F)C(C(=O)NCc2ccc(F)cc2)c2ccc(O)cc2)c1N (stereo not drawn)	–	–	–	–	–	·	·
O=C(NCCCN1CCOCC1)C(=O)NCc1ccc(Cl)cc1	–	–	–	13	–	–	–
COc1ccc(NC(=O)COC(=O)CC23CC4CC(CC(C4)C2)C3)c([N+](=O)[O-])c1	–	–	–	46.0	–	–	–
COc1ccc2c(c1)CNC2CS(=O)(=O)NCc1ccc(F)cc1 (stereo not drawn)	·	–	–	–	·	·	·
Cc1ccc(-n2c(SCC(=O)Nc3ccc(S(=O)(=O)Nc4nccs4)cc3)nnc2-c2cccs2)cc1	·	–	–	–	·	·	·
